USP8 block – human USP8 deubiquitinase inhibition; inhibition, % at 20 µM; P40818; purified USP8, Ub-rhodamine cleavage fluorescence, 30 min; AID 1645853; 4.2% of 47,000 active
Target sequence (P40818 whole entry, looked up): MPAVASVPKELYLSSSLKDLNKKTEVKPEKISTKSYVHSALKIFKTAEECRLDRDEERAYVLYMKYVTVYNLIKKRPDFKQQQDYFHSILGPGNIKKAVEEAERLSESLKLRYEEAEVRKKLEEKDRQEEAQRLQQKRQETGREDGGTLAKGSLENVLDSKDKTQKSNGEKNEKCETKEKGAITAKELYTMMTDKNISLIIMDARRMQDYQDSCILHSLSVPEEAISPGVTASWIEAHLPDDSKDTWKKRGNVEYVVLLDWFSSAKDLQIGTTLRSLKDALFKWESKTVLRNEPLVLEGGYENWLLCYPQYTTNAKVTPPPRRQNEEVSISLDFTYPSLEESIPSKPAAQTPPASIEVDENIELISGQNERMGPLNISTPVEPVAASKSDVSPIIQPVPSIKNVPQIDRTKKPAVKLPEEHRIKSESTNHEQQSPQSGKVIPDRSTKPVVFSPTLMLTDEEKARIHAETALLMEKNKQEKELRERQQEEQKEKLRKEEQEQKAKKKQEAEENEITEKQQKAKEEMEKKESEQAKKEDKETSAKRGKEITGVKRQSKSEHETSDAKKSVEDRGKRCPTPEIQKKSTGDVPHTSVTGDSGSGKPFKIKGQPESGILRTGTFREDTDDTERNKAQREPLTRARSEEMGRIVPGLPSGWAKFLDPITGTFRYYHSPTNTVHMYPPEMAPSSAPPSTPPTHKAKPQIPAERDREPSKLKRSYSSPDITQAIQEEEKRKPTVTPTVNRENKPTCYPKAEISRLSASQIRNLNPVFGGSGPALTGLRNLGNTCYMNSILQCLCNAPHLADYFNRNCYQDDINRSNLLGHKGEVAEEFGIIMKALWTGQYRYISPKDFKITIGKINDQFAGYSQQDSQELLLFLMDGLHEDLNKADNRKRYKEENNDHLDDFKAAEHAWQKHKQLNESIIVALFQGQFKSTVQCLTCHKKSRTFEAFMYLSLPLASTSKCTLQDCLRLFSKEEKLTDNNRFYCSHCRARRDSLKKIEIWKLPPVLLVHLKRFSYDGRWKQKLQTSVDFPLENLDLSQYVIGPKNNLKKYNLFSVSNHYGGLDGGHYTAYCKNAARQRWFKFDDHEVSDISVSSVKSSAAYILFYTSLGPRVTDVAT
UCHL1 block – inhibitors of human UCHL1 deubiquitinase; P09936; purified UCHL1, Ub-rhodamine cleavage fluorescence; inhibition, % at 20 µM; 0.2% of 47,000 active; AID 1645859
USP10 block – blocks human USP10 ubiquitin-rhodamine cleavage; 1.1% of 47,000 active; purified USP10, Ub-rhodamine fluorescence, 60 min; inhibition, % at 20 µM; Q14694
USP30 block – human USP30 deubiquitinase inhibition. inhibition, % at 25 µM. Q70CQ3. purified USP30, Ub-rhodamine cleavage fluorescence. 5.3% of 47,000 active. AID 1645860
USP7 block – inhibitors of human USP7 deubiquitinase. Q93009. purified USP7, Ub-rhodamine cleavage fluorescence. inhibition, % at 20 µM. 0.3% of 47,000 active. AID 1645854
USP17 inh – human USP17-like deubiquitinase inhibition; inhibition, % at 50 µM; purified USP17, Ub-rhodamine cleavage fluorescence, 3 h; 6.5% of 47,000 active; A8MUK1
Active calls of the source: *; . = no result shown. An excerpt weighted towards active compounds, which were near 12% of everything screened. No stated cut-off is given here; in the data, active means inhibition above about 30%; inactive means the rest.

SMILES	USP8 block	UCHL1 block	USP10 block	USP30 block	USP7 block	USP17 inh
O=C(c1ccc(Cl)cc1)[C@@H]1[C@H](C(=O)OC(c2ccccc2)c2ccccc2)N2c3ccccc3C=CC2[C@@]12C(=O)Nc1ccccc12 (some centres undefined)	52*	-15	-4	-312	-15	-11
Cc1ccc(/C=C/C(=O)NCC(=O)N2CCC(N(C)C3CCCCCC3)CC2)cc1	2	-3	0	8	-3	-4
Cc1nc(-c2ccccc2F)sc1C(=O)NCc1ccc(S(N)(=O)=O)cc1	-126	-4	1	-4	-7	-7
Cc1ccc(NC(=O)Cn2c(-n3nc(C)cc3C)nc3c(c2=O)CCCC3)c(C)c1	24	0	-3	31*	1	59*
Cc1cccc(CN2CCCN(c3ncccc3-c3nc(C)no3)CC2)c1	-55	-1	-3	-20	-2	-24
NC(c1c(O)ccc2ccccc12)P(=O)(O)O (centres undefined)	37*	-1	-1	4	5	9
COc1ccc(-c2noc(CC(=O)Nc3cccc(C#N)c3)n2)cc1	12	-1	3	18	0	39*
Cc1ccc(OCCCn2c(CNC(=O)c3ccco3)nc3ccccc32)cc1	41*	5	-2	25	-1	17
O=C(CCc1nnc2n(Cc3ccccc3Cl)c(=O)c3ccccc3n12)NCc1ccccn1	-7	0	-5	65*	-19	45*
CC(C)CC(=O)Nc1cc(F)c2nc(N3CCOCC3)ccc2c1	80*	5	-8	-53	-6	75*
O=C(Cc1ccccc1)N1CC[C@@H]2CN(Cc3ccccc3)S(=O)(=O)[C@@H]2CC1	-28	0	1	11	-1	-17
Cc1c(OCc2ccccc2F)ccc2c1OC(C)(C)CC2=O	19	6	12	28	-27	31*
COc1cccc(C(=O)Nc2cc(-c3cccnc3)no2)c1	-13	1	-2	3	1	.
CC(C)c1c(O)ccc2c1CCC1[C@@](C)(C=O)CCC[C@]21C (some centres undefined)	5	8	13	18	8	35*
COc1ccc(C)cc1NC(=O)c1cc2cccnc2n(C)c1=O	1	1	1	.	3	37*
Cc1ccc(NC(=O)N2CCC3(CC2)Nc2ccccc2-n2cccc23)cc1	-202	6	1	-5	-27	-8
COc1cccc(/C=C(\C(=O)NCc2ccc3c(c2)OCO3)c2nc3ccccc3[nH]2)c1	-59	-6	-6	-22	2	4
COc1nccc(N2CCC(CC(=O)N3CCN(C)CC3)CC2)n1	-3	-4	-2	1	-1	-2
CCOC(=O)c1ccc(NC(=O)C2CCCN(S(=O)(=O)N3CCCCCC3)C2)cc1 (centres undefined)	-8	-2	4	15	4	41*
CC(=O)O[C@@H]1OC(=O)[C@](C)(C(C)=O)[C@@H]1C	6	8	7	33*	13	39*
COc1ccc(CCNC(=O)c2coc3ccccc3c2=O)cc1OC	2	1	0	11	-3	29
Cn1c(=O)c(C(=O)Nc2ccc(Br)cc2F)nc2ccccc21	5	-1	23	4	15	46*
COc1ncc(C(=O)NC2CCN(C(=O)OC(C)(C)C)CC2)cn1	0	0	-2	0	6	5
O=c1cc(Cc2ccccc2)nc2c(-c3ccccc3)c(COc3ccccc3)[nH]n12	-6	10	62*	40*	52*	11
O=C(NC1CCc2ncc(C(F)(F)F)n2C1)C1CC1 (centres undefined)	-7	-2	1	-7	-4	-8
NC(=O)c1cc(-c2csc(NNc3ccccc3)n2)ccc1O	19	6	6	-61	-3	47*
Cc1ccc(S(=O)(=O)n2nc(-c3ccccc3)nc2NCc2ccc(F)cc2)cc1	14	7	9	27	-2	4
CC1CCN(C(=O)CN2C(=O)C3CCCN3C(=O)c3ccc(F)cc32)CC1 (centres undefined)	-4	-5	0	-13	-5	-5
COc1ccc(CN2CCC3(CC2)Nc2ccccc2C2=NCCN23)cc1CO	-37	-11	-8	-69	-2	-29

Screening results as filed in PubChem BioAssay.
